Results: PubChem BioAssay (Tox21)
Records with an inconclusive call do not appear. Entries that show only a call come without a potency. A number with no mark means an inactive call. Calls of active or inactive are those of the source. The call rests on the fitted dose curve; in most records, active means well fitted cell-killing curve with a large enough effect in the repeat runs; inconclusive means weak or mixed curves, or effect the other way; inactive means flat fitted curve, though single readings scatter.

Experiments:
[1] = cAMP Responsive Elements (CRE) small molecule antagonists, cell-based qHTS assay: qHTS cell viability counter screen (AID 2060913); further: nearly all actives have a fitted effect of over 40% in size
Method in brief: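 Viability of NKH477-stimulated (0.25 uM final) CRE-bla HEK293T cells is measured by CellTiter-Glo luminescence following 3 hrs compound exposure at 37 C.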

[2] = cAMP Responsive Elements (CRE) small molecule agonists, cell-based qHTS assay: qHTS cell viability counter screen (AID 2060914);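 further: viability read after 3 h of compound exposure; nearly all actives have a fitted effect of over 50% in size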
Method in brief: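 Cytotoxicity counter screen multiplexed with the CRE-bla reporter assay in HEK 293T cells: 3 h compound exposure at 37 °C, followed by CellTiter-Glo luminescence measured in the same wells.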

Compound	Potency [1]	Potency [2]	viability change, negative = cytotoxic [1]	activity change, negative = cytotoxicity [2]
CCN(CC)CCOC(=O)c1ccc(N)cc1	inactive	inactive		
S=C(SSSSSSC(=S)N1CCCCC1)N1CCCCC1			6.65% [at 18.9 µM]	-4.69% [at 18.9 µM]
CC(=O)[C@H]1CC[C@H]2[C@@H]3CC=C4C[C@@H](O)CC[C@]4(C)[C@H]3CC[C@]12C	inactive	inactive		
O=C1OC(O)C(C(Cl)Cl)=C1Cl (stereo not given)	inactive	inactive		
C=CC(=O)OCCOc1ccccc1	inactive	inactive		
CNNCc1ccc(C(=O)NC(C)C)cc1	inactive	inactive		
N#C/C(=C1/SC[C@@H](c2ccc(Cl)cc2Cl)S1)n1ccnc1	inactive	inactive		
CCC(C)(CCC(C)C)C(=O)O (stereo not given)	inactive	inactive		
CC(=O)OC(C)=O	inactive	inactive		
O=[N+]([O-])C1(Br)COCOC1	inactive	inactive		
